Reference: PubChem BioAssay (NCI)
The panel holds about 79,000 compounds, 15% with a hit somewhere; the sample as a whole holds those more often. Active and inactive are the calls of the source. Cut-off read from the data, not from the text of the source: active = growth inhibition above about 70%; inactive = the rest.

Columns and labels:
[1] = NCI Yeast Anticancer Drug Screen. Data for the rad52 strain (AID 147);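 note: 0% = growth of vehicle-treated control cultures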; settings: S. cerevisiae rad52 mutant growth inhibition, active compounds read high
How it was run: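 Growth of repair-deficient yeast cells was compared between compound-treated and vehicle-treated cultures to give percent inhibition.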

[2] = NCI Yeast Anticancer Drug Screen. Data for the wt1 strain (AID 149);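 note: 0% = growth of vehicle-treated wt1 cultures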; settings: S. cerevisiae wt1 strain (SPY 50644) growth inhibition, active compounds read high
How it was run: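 Measured: growth of wt1 yeast under compound versus vehicle treatment, reported as inhibition.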

[3] = NCI Yeast Anticancer Drug Screen. Data for the rad50EPP+ strain (AID 151);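 note: 0% = growth of vehicle-treated control cultures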; settings: S. cerevisiae rad50 mutant strain, active compounds read high
How it was run: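 Measured: growth inhibition of rad50EPP+ yeast. Reference: vehicle-treated controls. Screen uses strains with defined genetic alterations in DNA damage repair or cell cycle control.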

[4] = NCI Yeast Anticancer Drug Screen. Data for the mgt1 strain (AID 153); settings: S. cerevisiae mgt1 mutant growth inhibition, active compounds read high
How it was run: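 Compounds were applied to mgt1 mutant yeast, and growth was then compared against vehicle-treated control cultures to give percent inhibition.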

[5] = NCI Yeast Anticancer Drug Screen. Data for the rad50 strain (AID 155);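 note: 0% = growth of vehicle-only cultures of the same strain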; settings: S. cerevisiae rad50 strain growth inhibition, active compounds read high
How it was run: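 Growth of the mutant yeast was measured after compound exposure and referenced to vehicle-treated cultures.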

[6] = NCI Yeast Anticancer Drug Screen. Data for the mec2-1 strain (AID 157); settings: S. cerevisiae mec2-1 strain, active compounds read high
How it was run: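 Compounds were applied to mec2-1 yeast cells. Their growth was then compared with that of vehicle-treated cultures to give growth inhibition.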

[7] = NCI Yeast Anticancer Drug Screen. Data for the rad14 strain (AID 159);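 note: 0% = growth of vehicle-treated control cultures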; settings: S. cerevisiae rad14 strain growth inhibition, active compounds read high
How it was run: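 Here, inhibition of yeast growth was measured after compound exposure, using a strain with a genetic defect in DNA damage repair and vehicle-treated cultures as the reference.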

[8] = NCI Yeast Anticancer Drug Screen. Data for the sgs1 mgt1 strain (AID 161);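 note: 0% = growth of cultures given vehicle only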; settings: S. cerevisiae sgs1 mgt1 strain, active compounds read high
How it was run: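 Yeast cells carrying a defined DNA-repair defect were exposed to test compounds. Growth inhibition was measured relative to vehicle-treated controls.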

[9] = NCI Yeast Anticancer Drug Screen. Data for the CLN2oe strain (AID 163);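 note: 0% = growth of vehicle-only control cultures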; settings: S. cerevisiae CLN2oe strain, active compounds read high
How it was run: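 Cells of an engineered yeast line with disturbed cell-cycle regulation are treated with compound. Inhibition of growth is then calculated relative to the vehicle-treated reference.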

[10] = NCI Yeast Anticancer Drug Screen. Data for the cln2 rad14 strain (AID 165);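 note: 0% = growth equal to vehicle treated cultures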; settings: S. cerevisiae cln2 rad14 strain, active compounds read high
How it was run: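 Strain: cln2 rad14 yeast, altered in cell cycle control and DNA damage repair. Read-out: growth inhibition vs vehicle.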

[11] = NCI Yeast Anticancer Drug Screen. Data for the bub3 strain (AID 167); settings: S. cerevisiae bub3 mutant strain, active compounds read high
How it was run: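 Whole-cell yeast assay. The mutant strain was incubated with compounds, and growth inhibition was determined by comparison with vehicle-treated cells.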

[12] = NCI Yeast Anticancer Drug Screen. Data for the wt2 strain (AID 169);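 note: 0% = growth of vehicle-treated yeast cultures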; settings: S. cerevisiae wt2 strain growth inhibition, active compounds read high
How it was run: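 Growth of compound-treated yeast is measured and expressed as inhibition relative to vehicle-only controls.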

[13] = NCI Yeast Anticancer Drug Screen. Data for the mlh1 strain (AID 171);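 note: 0% = growth of vehicle-treated control cultures of the same strain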; settings: S. cerevisiae mlh1 strain growth inhibition, active compounds read high
How it was run: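 Test agents were incubated with yeast bearing a defined DNA damage repair or cell cycle control alteration; values are growth inhibition normalised to vehicle-treated cultures.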

[14] = NCI Yeast Anticancer Drug Screen. Data for the sgs1 strain (AID 173);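 note: 0% = growth of vehicle-only control cultures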; settings: S. cerevisiae sgs1 mutant, active compounds read high
How it was run: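 Strain with an altered DNA repair or cell cycle pathway exposed to compound. Growth then measured. Value = inhibition versus vehicle control.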

[15] = NCI Yeast Anticancer Drug Screen. Data for the mlh1 rad18 strain (AID 175); settings: S. cerevisiae mlh1 rad18 strain growth inhibition, active compounds read high
How it was run: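 A repair-deficient yeast strain is exposed to test compound, and growth is scored relative to vehicle-treated controls.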

[16] = NCI Yeast Anticancer Drug Screen. Data for the rad18 strain (AID 177); settings: S. cerevisiae rad18 mutant growth inhibition, active compounds read high
How it was run: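 DNA-repair-defective yeast; compound treatment; growth inhibition scored against vehicle.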

[17] = at 5.0 µM (retest, dose inferred, filed as 0.5)
[18] = at 50.0 µM (retest, dose inferred, filed as 5.0)

Measured: growth inhibition

CC(=O)Cc1ccc[cH-]1.[Fe+2].c1cc[cH-]c1
inactive: [1]; at 1.2 µM 5% | [1]; at 3.7 µM 7% | [1]; at 11.0 µM 9% | [1]; at 33.0 µM 18% | [1]; at 100.0 µM 46% | [2]; at 1.2 µM 1% | [2]; at 3.7 µM 2% | [2]; at 11.0 µM 14% | [2]; at 33.0 µM 10% | [2]; at 100.0 µM 7% | [3]; at 1.2 µM 3% | [3]; at 3.7 µM 4% | [3]; at 11.0 µM 8% | [3]; at 33.0 µM 15% | [3]; at 100.0 µM 13% | [4]; at 1.2 µM 8% | [4]; at 3.7 µM 11% | [4]; at 11.0 µM 21% | [4]; at 33.0 µM 11% | [4]; at 100.0 µM 20% | [5]; at 1.2 µM 12% | [5]; at 3.7 µM 24% | [5]; [17] -14% | [5]; at 11.0 µM 22% | [5]; at 33.0 µM 22% | [5]; [18] 8% | [5]; at 100.0 µM 62% | [6]; at 1.2 µM -5% | [6]; at 3.7 µM -5% | [6]; [17] -6% | [6]; at 11.0 µM -1% | [6]; at 33.0 µM 12% | [6]; [18] -12% | [6]; at 50.0 µM 60.6% | [6]; at 100.0 µM 18% | [7]; at 1.2 µM 0% | [7]; at 3.7 µM -5% | [7]; at 11.0 µM 13% | [7]; at 33.0 µM 34% | [7]; at 100.0 µM 49% | [8]; [17] -4% | [8]; [18] 12% | [9]; at 1.2 µM 4% | [9]; at 3.7 µM 5% | [9]; at 11.0 µM 17% | [9]; at 33.0 µM 23% | [9]; at 100.0 µM 23% | [10]; [17] -7% | [10]; [18] 7% | [10]; at 50.0 µM 40.5% | [11]; at 1.2 µM -4% | [11]; at 3.7 µM -10% | [11]; [17] -4% | [11]; at 11.0 µM 7% | [11]; at 33.0 µM 13% | [11]; [18] 15% | [11]; at 100.0 µM 21% | [12]; at 1.2 µM 2% | [12]; at 3.7 µM 5% | [12]; at 11.0 µM 13% | [12]; at 33.0 µM 17% | [12]; at 100.0 µM 32% | [13]; at 1.2 µM -1% | [13]; at 3.7 µM -3% | [13]; at 11.0 µM -2% | [13]; at 33.0 µM 7% | [13]; at 100.0 µM 29% | [14]; at 1.2 µM 0% | [14]; at 3.7 µM 0% | [14]; at 11.0 µM 9% | [14]; at 33.0 µM 23% | [14]; at 100.0 µM 46% | [15]; [17] 3% | [15]; [18] 68% | [16]; at 1.2 µM 6% | [16]; at 3.7 µM 17% | [16]; at 11.0 µM 29% | [16]; at 33.0 µM 10% | [16]; at 100.0 µM 35%
active: [5]; at 50.0 µM 96.2% | [8]; at 50.0 µM 86.8% | [11]; at 50.0 µM 72.5% | [15]; at 50.0 µM 92.7%

Cc1c(Cl)ccc2c1S(=O)(=O)c1cccc(Cl)c1-2
inactive: [1]; at 1.2 µM 0% | [1]; at 3.7 µM 0% | [1]; at 11.0 µM -4% | [1]; at 33.0 µM -9% | [1]; at 100.0 µM -9% | [2]; at 1.2 µM -6% | [2]; at 3.7 µM -2% | [2]; at 11.0 µM -1% | [2]; at 33.0 µM -15% | [2]; at 100.0 µM -1% | [3]; at 1.2 µM -12% | [3]; at 3.7 µM 12% | [3]; at 11.0 µM 7% | [3]; at 33.0 µM -37% | [3]; at 100.0 µM -17% | [4]; at 1.2 µM -2% | [4]; at 3.7 µM 1% | [4]; at 11.0 µM 9% | [4]; at 33.0 µM -5% | [4]; at 100.0 µM -8% | [5]; at 1.2 µM -22% | [5]; at 3.7 µM -9% | [5]; at 11.0 µM -30% | [5]; at 33.0 µM -17% | [5]; at 50.0 µM 20.8% | [5]; at 100.0 µM -3% | [6]; at 1.2 µM -24% | [6]; at 3.7 µM -31% | [6]; at 11.0 µM -32% | [6]; at 33.0 µM -28% | [6]; at 50.0 µM 29.5% | [6]; at 100.0 µM -32% | [7]; at 1.2 µM 2% | [7]; at 3.7 µM 6% | [7]; at 11.0 µM 2% | [7]; at 33.0 µM 5% | [7]; at 100.0 µM 5% | [8]; [17] -13% | [8]; [18] 28% | [8]; at 50.0 µM 20.9% | [9]; at 1.2 µM -5% | [9]; at 3.7 µM 6% | [9]; at 11.0 µM 8% | [9]; at 33.0 µM -4% | [9]; at 100.0 µM -18% | [10]; [17] 31% | [10]; [18] 28% | [10]; at 50.0 µM 0.75% | [11]; at 1.2 µM -27% | [11]; at 3.7 µM -13% | [11]; [17] 18% | [11]; at 11.0 µM 1% | [11]; at 33.0 µM -10% | [11]; [18] 51% | [11]; at 100.0 µM -18% | [12]; at 1.2 µM -10% | [12]; at 3.7 µM -9% | [12]; at 11.0 µM -12% | [12]; at 33.0 µM -12% | [12]; at 100.0 µM -25% | [13]; at 1.2 µM -3% | [13]; at 3.7 µM 2% | [13]; at 11.0 µM -5% | [13]; at 33.0 µM -8% | [13]; at 100.0 µM -2% | [14]; at 1.2 µM -10% | [14]; at 3.7 µM -19% | [14]; at 11.0 µM -18% | [14]; at 33.0 µM -13% | [14]; at 100.0 µM -24% | [15]; at 50.0 µM 37.2% | [16]; at 1.2 µM -18% | [16]; at 3.7 µM 2% | [16]; at 11.0 µM 6% | [16]; at 33.0 µM -1% | [16]; at 100.0 µM 7%
active: [5]; [17] 100% | [5]; [18] 100% | [6]; [17] 100% | [6]; [18] 100% | [11]; at 50.0 µM 81.3% | [15]; [17] 100% | [15]; [18] 100%
